In the library only some 18% were active in any assay of this set; here they are far more common.
PLK1 PBD block: blocks phosphopeptide binding to human PLK1 polo-box domain. Plk1 PBD binding of FITC phosphopeptide, fluorescence polarization. Potency, µM, actives largely listed as inhibitors. 360,000 compounds, 2.8% hits; note: series mostly up to about 57 µM; nearly all actives have a fitted effect of over 65% in size
Target sequence (P53350 whole entry, looked up, the tested form may be a part): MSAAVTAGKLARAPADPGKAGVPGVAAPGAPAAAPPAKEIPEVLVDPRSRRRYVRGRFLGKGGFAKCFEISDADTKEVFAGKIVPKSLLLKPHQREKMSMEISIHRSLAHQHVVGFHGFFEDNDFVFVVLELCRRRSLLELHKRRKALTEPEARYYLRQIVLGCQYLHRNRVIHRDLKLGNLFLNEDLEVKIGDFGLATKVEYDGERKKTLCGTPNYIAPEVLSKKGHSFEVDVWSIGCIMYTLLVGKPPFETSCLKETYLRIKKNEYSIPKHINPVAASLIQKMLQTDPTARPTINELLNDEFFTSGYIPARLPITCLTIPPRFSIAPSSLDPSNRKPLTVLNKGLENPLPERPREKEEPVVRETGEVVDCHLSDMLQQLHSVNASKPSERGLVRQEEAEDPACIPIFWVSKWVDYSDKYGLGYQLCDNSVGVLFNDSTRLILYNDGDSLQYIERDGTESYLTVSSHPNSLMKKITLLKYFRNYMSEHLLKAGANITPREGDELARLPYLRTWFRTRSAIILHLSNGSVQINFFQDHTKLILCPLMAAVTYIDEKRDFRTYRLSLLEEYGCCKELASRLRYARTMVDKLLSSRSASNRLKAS
TDP1 cell CPT: DT40-hTDP1 cell growth loss with CPT. Potency, µM (series often up to 46.2 µM), hits mostly inhibitors. 420,000 compounds, 12% hits. chicken DT40 Tdp1-/-;hTDP1 cells + 20 nM CPT, ATP luminescence, 48 h; note: nearly all actives have a fitted effect of over 55% in size
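Cell growth measured by CellTiter-Glo luminescence after a minimum 48 h, 37 C compound exposure with 20 nM CPT in Tdp1-knockout DT40 cells stably expressing hTDP1, seeded 400/well; qHTS titration format.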
VDR inhibitor: blocks the human vitamin D receptor; P11473; VDR-SRC2-3 peptide fluorescence polarization, 2 h; 400,000 compounds, 0.93% hits; Potency, µM, actives largely listed as inhibitors
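Measured by FP: displacement of SRC2-3 coactivator peptide from VDR by library compounds, following a two-hour ambient incubation.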
TDP1 block: blocks human tyrosyl-DNA phosphodiesterase 1; Q9NUW8; recombinant TDP1, AlphaScreen DNA substrate cleavage; Potency, µM (top dose mostly 130 µM), hits mostly inhibitors; 350,000 compounds, 0.28% hits; note: nearly all actives have a fitted effect of over 40% in size
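Tdp1 1 nM final; 15 min RT w/ cpd; substrate 15 nM, 5 min; beads 10 ug/ml, 10 min; AlphaScreen read. Neg ctrl: no enzyme.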
GCN5L2 inh: inhibitors of human GCN5L2 histone acetyltransferase; Q92830; GCN5L2 HAT assay, ThioGlo1 CoA-SH fluorescence; Potency, µM (titrated, usually from 58.9 µM), most hits filed as inhibitors; 390,000 compounds, 0.21% hits; AID 504327
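Enzyme at 20nM final was mixed with library compounds for 15 min at room temperature. Peptide H3(1-25) at 75uM, acetyl-CoA at 70uM and ThioGlo1 at 50uM were then added. Plates were read immediately and after 20 min (Ex340nm/Em540nm).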
TDP1 cell noCPT: qHTS for Inhibitors of human tyrosyl-DNA phosphodiesterase 1 (TDP1): qHTS in cells in absence of CPT; Potency, µM (titrated, usually from 46.2 µM), most hits filed as inhibitors; DT40 Tdp1-/- hTDP1 cells, no CPT, ATP luminescence, 48 h; 420,000 compounds, 15% hits; note: nearly all actives have a fitted effect of over 55% in size
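Chicken DT40 Tdp1-/- cells complemented with human TDP1, screened without camptothecin (DMSO vehicle only), 400 cells/well. Compounds pin-transferred, cells incubated at 37 °C for at least 48 hr. Growth read as ATP-dependent luminescence (CellTiter-Glo, 30 min at RT).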
Hits are given with their value; [ ] = another dose, or the depositor's remark. Calls come from the whole dose curve; as a rule, active = well fitted curve in the direction sought with a large enough effect; inconclusive = small, poorly fitted or top-dose-only effect, or another doubt; inactive = no such curve, though single readings can be large; an effect the other way counts as inactive or inconclusive.

For CO/C=C\C=C/c1nnn(-c2ccc(Cl)cc2)n1 the results were PLK1 PBD block inconclusive, TDP1 cell CPT inconclusive, VDR inhibitor inconclusive, TDP1 block inactive, GCN5L2 inh inactive and TDP1 cell noCPT 23µM.
COc1cc2c(C(=O)N3CCN(c4cccc(Cl)c4)CC3)cn(CC(C)C)c(=O)c2cc1OC was read as PLK1 PBD block inactive, TDP1 cell CPT 23µM, VDR inhibitor inactive, TDP1 block inactive, GCN5L2 inh inactive and TDP1 cell noCPT inconclusive.
For COc1ccc(N2CCC(CNC(=S)Nc3cccc(C)c3)C2)cc1 (centres undefined) the results were PLK1 PBD block inconclusive, TDP1 cell CPT inconclusive, VDR inhibitor inactive, TDP1 block inactive, GCN5L2 inh inactive and TDP1 cell noCPT inconclusive.
c1ccc(-c2nnc3oc(-c4cccs4)nn23)cc1 was read as PLK1 PBD block inactive, TDP1 cell CPT 23.1µM and TDP1 cell noCPT 11.6µM.
`CC(=O)c1cccc(-c2ccnc3c2CC(C(=O)Nc2cccc(NS(C)(=O)=O)c2)O3)c1` (centres undefined) gave PLK1 PBD block inactive, TDP1 cell CPT 15µM and TDP1 cell noCPT 9.2µM.
`O=C(COc1ccc(Cl)cc1Cl)N1CCN(C(=O)c2ccco2)CC1` gave PLK1 PBD block inactive, TDP1 cell CPT inactive, VDR inhibitor inactive, GCN5L2 inh inactive and TDP1 cell noCPT inactive.
`COc1ccccc1N(CC(=O)N1CCCC1)S(=O)(=O)c1ccc(C)cc1` gave PLK1 PBD block inactive, TDP1 cell CPT inactive, VDR inhibitor inactive, TDP1 block inactive, GCN5L2 inh inactive and TDP1 cell noCPT inactive.
`Cc1ccc(NC(=O)C(Cc2ccccc2)N2Cc3ccccc3C2=O)cc1Cl` (centres undefined) gave TDP1 cell CPT inconclusive, VDR inhibitor inactive, TDP1 block inactive, GCN5L2 inh inactive and TDP1 cell noCPT inconclusive.
For O=c1c(Cl)c(NCc2ccccc2)cnn1C12CC3CC(CC(C3)C1)C2 the results were PLK1 PBD block inactive, TDP1 cell CPT inactive, VDR inhibitor inactive, TDP1 block inactive, GCN5L2 inh inactive and TDP1 cell noCPT inconclusive.
CCCCc1ccc(NC(=O)c2cnccn2)cc1 was read as PLK1 PBD block inactive, TDP1 cell CPT inactive, VDR inhibitor inactive, TDP1 block inactive, GCN5L2 inh inactive and TDP1 cell noCPT inactive.
CC(C)(C)OC(=O)N1CCC(c2nnc(SCc3ccccc3F)o2)CC1 was read as VDR inhibitor inactive, TDP1 block inactive and GCN5L2 inh inactive.
`CN1c2cc(Cl)ccc2-c2nc(SCC(=O)Nc3ccc(F)cc3F)ncc2S1(=O)=O` gave TDP1 cell CPT 23µM, VDR inhibitor inactive, TDP1 block inactive, GCN5L2 inh inactive and TDP1 cell noCPT 16µM.
`C/C(=C\c1ccccc1)CN1CCN(C(C)C)C(CCO)C1` (centres undefined) gave PLK1 PBD block inactive, TDP1 cell CPT inactive, VDR inhibitor inactive, GCN5L2 inh inactive and TDP1 cell noCPT inactive.
Screening CCOCCCNC(=S)N1CCC(C(=O)c2ccc(C)cc2)CC1 returned PLK1 PBD block inactive, TDP1 cell CPT 18µM, VDR inhibitor inactive, GCN5L2 inh inactive and TDP1 cell noCPT inconclusive.
Cc1nc(SCc2cccnc2)[nH]c(=O)c1C was read as PLK1 PBD block inactive, TDP1 cell CPT inactive, VDR inhibitor inactive, TDP1 block inactive, GCN5L2 inh inactive and TDP1 cell noCPT inactive.
Screening COc1ccccc1NC(=O)COc1ccccc1C(=O)Nc1ccccc1 returned PLK1 PBD block inactive, TDP1 cell CPT inconclusive, VDR inhibitor inactive, TDP1 block inactive, GCN5L2 inh inactive and TDP1 cell noCPT inconclusive.
CCc1ccc(NS(=O)(=O)c2ccc(OC)c3ncccc23)cc1 was read as PLK1 PBD block inactive, TDP1 cell CPT inconclusive, VDR inhibitor inactive, TDP1 block inactive, GCN5L2 inh inactive and TDP1 cell noCPT inactive.
CS(=O)(=O)Nc1cccc(C2=NN(C(=O)c3ccccc3Cl)C(c3ccccc3O)C2)c1 (centres undefined) was read as PLK1 PBD block inactive, TDP1 cell CPT 15µM, VDR inhibitor inactive, TDP1 block inactive, GCN5L2 inh inactive and TDP1 cell noCPT 29µM.
Screening CCOC(=O)c1[nH]c2ccccc2c1NC(=O)c1ccccc1OC returned TDP1 cell CPT 23µM, VDR inhibitor inactive, TDP1 block inactive, GCN5L2 inh inactive and TDP1 cell noCPT 15µM.
`COc1cccc(C(=O)OCC(=O)NC(C)CCc2ccccc2)c1O` (centres undefined) gave PLK1 PBD block inactive, TDP1 cell CPT inactive, VDR inhibitor inactive, GCN5L2 inh inactive and TDP1 cell noCPT inactive.
CC(C)N=C(NS(=O)(=O)NC(=O)c1ccccc1)c1ccccc1 was read as PLK1 PBD block inactive, TDP1 cell CPT inactive, VDR inhibitor inactive, TDP1 block inactive, GCN5L2 inh inactive and TDP1 cell noCPT inactive.
`CC(=O)Nc1ccc(SC[C@H](Cc2ccccc2)N2CC[C@@H](O)CCC2=O)cc1` gave PLK1 PBD block inconclusive, TDP1 cell CPT inactive, VDR inhibitor inactive, TDP1 block inactive, GCN5L2 inh inactive and TDP1 cell noCPT inactive.
O=C(CSc1cn(CCNC(=O)c2cccs2)c2ccccc12)NC1CCCC1 was read as PLK1 PBD block inactive, TDP1 cell CPT 16µM, VDR inhibitor inactive, TDP1 block inactive, GCN5L2 inh inactive and TDP1 cell noCPT 16µM.
`OC[C@@H]1CN(Cc2cccs2)C[C@H](n2cnc3c(NC4CCC4)ncnc32)O1` gave PLK1 PBD block inactive, TDP1 cell CPT inactive and TDP1 cell noCPT inactive.
For CC(C)(C)N(Cc1ccc2c(c1)OCO2)C(=O)/C=C\S(=O)c1ccccc1 (centres undefined) the results were PLK1 PBD block inconclusive, TDP1 cell CPT 5.2µM, VDR inhibitor 71µM and TDP1 cell noCPT 3.7µM.
`CCCOC(=O)c1ccc(NC(=O)Cc2cccs2)cc1` gave PLK1 PBD block inactive, TDP1 cell CPT inactive, VDR inhibitor inactive, TDP1 block inactive, GCN5L2 inh inactive and TDP1 cell noCPT inconclusive.
For CCc1noc(C)c1C(=O)NNC(=O)COc1ccc(Br)cc1 the results were PLK1 PBD block inactive, TDP1 cell CPT inactive, VDR inhibitor inactive, TDP1 block inactive, GCN5L2 inh inactive and TDP1 cell noCPT inactive.
Screening CS(=O)(=O)c1ccc(NC(=O)COc2ccccc2C(=O)Nc2ccccc2)cc1 returned TDP1 cell CPT 20µM and TDP1 cell noCPT inconclusive.

Source: PubChem
